Laboratory results published in PubChem BioAssay (NCI).
Compounds without any hit were thinned out: in the full panel of roughly 83,000, 20% have a hit.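 Assay: single dose, 48 h. Readout: percent growth (0 = no net growth; negative = cell death). Active: <10.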 Unmarked numbers belong to inactive results. The source made the active and inactive calls.

Experiments:
Test in all cases: NCI-60 one-dose screen, 48 h (100 = growth as untreated, 0 = no growth, -100 = all killed)
Conditions in all cases: 10 µM unless noted
DU-145 prostate = system: DU-145 prostate
K-562 leukemia = system: K-562 leukemia
MALME-3M melanoma = system: MALME-3M melanoma
MDA-MB-231 breast = system: MDA-MB-231 breast
RXF 393 renal = system: RXF 393 renal
SF-268 CNS = system: SF-268 CNS
SF-295 CNS = system: SF-295 CNS
SF-539 CNS = system: SF-539 CNS
UACC-257 melanoma = system: UACC-257 melanoma
M14 melanoma = system: M14 melanoma
HCT-15 colon = system: HCT-15 colon
HT29 colon = system: HT29 colon
SNB-75 CNS = system: SNB-75 CNS
SNB-19 CNS = system: SNB-19 CNS
U251 CNS = system: U251 CNS
PC-3 prostate = system: PC-3 prostate
SK-MEL-5 melanoma = system: SK-MEL-5 melanoma
UACC-62 melanoma = system: UACC-62 melanoma
LOX IMVI melanoma = system: LOX IMVI melanoma
SK-MEL-28 melanoma = system: SK-MEL-28 melanoma

Row | Structure (SMILES) | growth (DU-145 prostate) | growth (K-562 leukemia) | growth (MALME-3M melanoma) | growth (MDA-MB-231 breast) | growth (RXF 393 renal) | growth (SF-268 CNS) | growth (SF-295 CNS) | growth (SF-539 CNS) | growth (UACC-257 melanoma) | growth (M14 melanoma) | growth (HCT-15 colon) | growth (HT29 colon) | growth (SNB-75 CNS) | growth (SNB-19 CNS) | growth (U251 CNS) | growth (PC-3 prostate) | growth (SK-MEL-5 melanoma) | growth (UACC-62 melanoma) | growth (LOX IMVI melanoma) | growth (SK-MEL-28 melanoma)
1 | CC1(C)C2CC=C(/C=N/NC(=O)C3CCC(=O)N3)C1C2 (stereo not given) | 113% | 99.4% | 105% | 122% | 121% | 101% | 97.4% | 100% | 102% | 107% | 104% | 106% | 91.6% | 106% | 101% | 102% | 101% | 99.2% | 96.9% | 108%
2 | Cn1c(=O)c2c(nc(NC3=NS(=O)(=O)c4ccccc43)n2Cc2ccccc2)n(C)c1=O | 108% | 104% | 109% | 90.4% | 78.3% | 96.7% | 103% | 100% | 109% | 106% | 98.4% | 111% | 93.1% | 96.1% | 104% | 95.4% | 99.4% | 91.5% | 95.6% | 107%
3 | COc1ccc(C2=NN(C(=O)c3cc(OC)c(OC)c(OC)c3)C(c3ccc(N(C)C)cc3)C2)cc1 (stereo not given) | 10.7% | 44.2% | 84% | 9.57% (active) | -18.5% (active) | 46.6% | 1.04% (active) | -37% (active) | 62.6% | 2.04% (active) | 10.6% | 19.1% | 18.1% | 37.6% | 15.6% | 20.6% | 5.24% (active) | 15.6% | 28.9% | 56.3%
4 | CCC(C)Nc1ccc(NC(C)CC)cc1 (stereo not given) | 109% | 54.2% | 73.4% | 82% | 81.8% | 96.6% | 111% | 90.7% | 21.1% | 98.9% | 97.7% | 71.5% | 83.2% | 101% | 87.9% | 80.7% | 100% | 87.1% | 74% | 104%
5 | COc1cc(-c2cc(-c3ccc(Nc4ncnc5cc(Cl)ccc45)cc3)nc(N3CCN(C)CC3)n2)cc(OC)c1OC | 98.9% | 56% | 71% | 51.7% | -1.57% (active) | 76.9% | 111% | 32.9% | 117% | 80.8% | 64.4% | 81.7% | 49.5% | 102% | 106% | 82.2% | 74.5% | 97% | 86.2% | 86.6%
6 | N#C/C(=C\c1ccc(-c2ccc(Cl)cc2)o1)c1ccc(Cl)cc1 | 82.1% | 82.4% | 62.9% | 32.6% | 62.8% | 81.2% | 51.9% | 56.9% | 100% | 81.4% | 79.2% | 61.2% | 14% | 62% | 21.6% | 74.8% | 91.4% | 78.7% | 49.2% | 99.7%
7 | CNCc1cccc2c1OCCOCCN(C)C(=O)CN(C)S(=O)(=O)c1ccc(cc1)-c1cnc(N)c(n1)C(=O)N2 | 7.84% (active) | -39.5% (active) | -85.3% (active) | 67.6% | -0.929% (active) | 28.3% | 36.1% | -50.7% (active) | 41.6% | 2.41% (active) | 66.3% | 11.6% | -19.2% (active) | 25.5% | -62.3% (active) | 57.9% | 55.4% | 4.98% (active) | 10.3% | -85.8% (active)
8 | COc1ccc(-c2cc(-c3ccc(OC)cc3)nc(NCCCNc3ccnc4cc(Cl)ccc34)n2)cc1 | -2.21% (active) | -14.3% (active) | -75.6% (active) | 76.7% | 24.2% | 85.3% | 83.8% | 63.4% | 46.2% | 33.3% | -77% (active) | -59.6% (active) | 112% | 93.3% | 70.7% | 61.5% | 22.7% | 91.8% | -95% (active) | 37.5%
9 | C/C(=C(/c1ccc(Cl)cc1)c1ccc(OCCCN(C)C)cc1)c1ccc(Cl)cc1 | 95.5% | 16.9% | 96.4% | 99.2% | 77.6% | 88.5% | 110% | 99% | 103% | 91.5% | 50.4% | 16.3% | 96.4% | 97.3% | 75.9% | 84.8% | 93.8% | 109% | 78.1% | 99.5%
10 | COc1cccc(C(=O)OCC(O)C(=O)NC23CC4CC(CC(C4)C2)C3)c1 (stereo not given) | 106% | 99.1% | 99.1% | 93% | 109% | 102% | 95.9% | 103% | 89% | 99.1% | 96.9% | 101% | 95.2% | 97.2% | 94.1% | 93.3% | 99.2% | 93.4% | 95.4% | 104%
11 | Cc1c2cnccc2c(C)c2c1c1cc(C3OCCCO3)ccc1n2C | 3.92% (active) | 3.75% (active) | -62.9% (active) | -26.1% (active) | -78.9% (active) | 1.29% (active) | 0.404% (active) | -55.1% (active) | -25.8% (active) | -79.8% (active) | 1.16% (active) | 1.09% (active) | -23% (active) | -3.48% (active) | -1.98% (active) | 2.08% (active) | -95.8% (active) | -43.6% (active) | -23.6% (active) | -29.6% (active)
12 | NS(=O)(=O)c1ccc(N/C=C/C(=O)c2cc3ccccc3oc2=O)cc1 | 109% | 94.8% | 85% | 85.2% | 102% | 95.5% | 103% | 93% | 110% | 89.5% | 93.5% | 108% | 76.1% | 103% | 97.2% | 93.7% | 92.6% | 93.7% | 93% | 111%
13 | CCN1C(=S)N(CC)C2C1NC(=S)N2/N=C/C=C/c1ccccc1OC (stereo not given) | 13.9% | 10.2% | 53.5% | 11.5% | 20.4% | 56.4% | 12.4% | -18.5% (active) | 53.6% | 10.3% | 14.9% | 2.78% (active) | -5.85% (active) | 26.5% | 13.1% | 33% | 17.3% | 23.5% | 19% | 54.5%
14 | O=C(CN1C(=O)/C(=C/c2ccco2)SC1=S)NCCc1c[nH]c2ccc(F)cc12 | 108% | 101% | 108% | 102% | 110% | 93.6% | 99.4% | 95.2% | 113% | 106% | 101% | 112% | 78% | 102% | 103% | 94% | 99.6% | 87.8% | 96.9% | 112%
15 | N=c1sc(Cc2cc(Cl)ccc2Cl)cn1CC(=O)c1ccccc1 | 68.7% | 17% | 44.6% | 54.9% | 77.1% | 58.9% | 57.3% | 64.1% | 60.3% | 21.1% | 23.5% | 16.1% | 5.16% (active) | 63.6% | 40.4% | 62.5% | 37.3% | 17.1% | 25.1% | 58.5%
